# Compounds without any hit were thinned out: in the full panel of roughly 83,000, 20% have a hit.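 Percent growth is the endpoint: 0 to 100 indicates growth inhibition (40 means 60% inhibition), 0 means no net growth, and negative values indicate cell death.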 A number with no mark means an inactive call. The source made the active and inactive calls. How the source made its calls: active means growth percent below 10; inactive means the rest.
# Legend:
# Experiment in all cases: NCI-60 one-dose screen, 48 h (100 = growth as untreated, 0 = no growth, -100 = all killed)
# Conditions in all cases: 10 µM
# BT-549 breast = tested on: BT-549 breast
# MDA-MB-435 melanoma = tested on: MDA-MB-435 melanoma
# SW-620 colon = tested on: SW-620 colon
# MCF7 breast = tested on: MCF7 breast
# HCC-2998 colon = tested on: HCC-2998 colon
# KM12 colon = tested on: KM12 colon
# HCT-116 colon = tested on: HCT-116 colon
Structure (SMILES),growth (BT-549 breast),growth (MDA-MB-435 melanoma),growth (SW-620 colon),growth (MCF7 breast),growth (HCC-2998 colon),growth (KM12 colon),growth (HCT-116 colon)
CCOC(=O)C(CSC(c1ccccc1)(c1ccccc1)c1ccccc1)NC(=O)C(CSC(c1ccccc1)(c1ccccc1)c1ccccc1)NC(c1ccccc1)(c1ccccc1)c1ccccc1 (stereo not given),109%,86.1%,104%,95%,113%,111%,
COc1ccc(/C(=C2/O[C@@H]([C@H]3COC(C)(C)O3)[C@H]3OC(C)(C)O[C@@H]23)c2cc(OC)c(OC)c(OC)c2)cc1O,67.5%,-10.2% (active),,60.9%,,,78.1%
COC(=O)c1ccc(=O)oc1,104%,106%,,100%,,104%,97.7%
CCN1Cc2c(/C=C/c3ccccc3)nc3ccc(OC)cc3c2N(c2cccc(Cl)c2)C1,95.2%,76.1%,67.4%,78.5%,86%,94.2%,
N#Cc1c(C#N)c(SSc2c(C#N)c(C#N)c(N)n2-c2ccccc2)n(-c2ccccc2)c1N,109%,114%,98.7%,104%,96.3%,106%,
COc1cc(-c2cc(/C=C3\C(=O)Nc4ccccc43)[nH]n2)cc(OC)c1OC,34.7%,38.7%,60.2%,,87.4%,10.3%,47.3%
Cc1ccc(NC(=O)Nc2cccnc2)cc1NC(=O)Nc1cccnc1,98.1%,73.9%,108%,81%,87.7%,87.2%,
Clc1ccc(-c2cn(-c3ccccc3)c(-c3ccccc3)n2)c(Cl)c1,-12.7% (active),-37.2% (active),-100% (active),5.1% (active),13.7%,-88% (active),
CCOC(=O)C1(CC(C)C)CCOC1=O (stereo not given),105%,104%,98.3%,93.5%,106%,99.3%,
O=C(O)c1ccc(Cl)cc1Nc1ccc(F)cc1,32.5%,83.2%,94.6%,76.7%,81.9%,74.5%,
COc1ccc(-c2nc(-c3nc4ccc(OC)cc4[nH]3)cc3c2[nH]c2ccccc23)cc1,39.8%,39.2%,40.6%,31.8%,57.4%,20.4%,
COc1cc(/C(=C2/O[C@@H]([C@H]3COC(C)(C)O3)[C@H]3OC(C)(C)O[C@@H]23)c2ccc3ccccc3c2)cc(OC)c1OC,22.2%,26.2%,,22.8%,,,
CN(Cc1ccccc1)Cc1ccc([N+](=O)[O-])cc1I,87.7%,102%,89%,91.6%,106%,93.2%,
CC1(C)N=C(N)N=C(N)N1c1ccc(CCc2ccccc2)c(Cl)c1,35.6%,16.2%,17.6%,13.4%,15.3%,13.5%,
CCCCCCCCCCCCCC[n+]1ccc(C(N)=O)cc1,-50.9% (active),,7.11% (active),22.8%,6.43% (active),-87.2% (active),6.07% (active)
O=C1Nc2ccc(Cl)cc2/C1=C\c1c(-c2ccc(Cl)cc2)nc2sc(C3CC3)nn12,65.3%,,80.8%,60.7%,83.7%,82.7%,41.4%
O=C(NN1C(=O)CSC1c1ccc(Cl)cc1)c1cccnc1 (stereo not given),102%,87.3%,,111%,,94.2%,86.9%
COc1cc(C(=C2O[C@@H]([C@H]3COC(C)(C)O3)[C@H]3OC(C)(C)O[C@@H]23)c2cc(OC)c(OC)c(OC)c2)cc(OC)c1OC,111%,113%,,103%,,107%,96.4%
O=C(Cc1csc2nc(-c3ccc(Cl)cc3)cn12)N/N=C/c1ccccc1O,62.6%,67.4%,,42.5%,,36.5%,36.6%

# From PubChem BioAssay (NCI)
